Data reported in PubChem BioAssay AID1076 (NMMLSC, 2008).
Active and inactive are the calls of the source.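 Rule for the calls: active = cell event count below 40, meaning activity score above 60 where score is 100 minus count; inactive = the rest.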

Experiment: LNCaP cell loss by flow event count, confirmation, cytotoxicity control for prostate differentiation activator project, single point (AID 1076);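 note: counts scatter-gated live cells after medium removal discards detached dead cells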
Conditions: flow cytometry event count, 4 d, stronger effect = lower value

Structure (SMILES) | cell event count (at 100 µM) | cell event count (event count, at 10 µM)
CCN(CC)CCNC(=O)c1cc2c(-c3ccc(Cl)cc3)nn(C)c2s1 | 25 (active) | 25
Cc1ccc(C)c(N2CCN(CCCNC(=O)Cn3cc4c(n3)CCC(C)C4)CC2)c1 (centres undefined) | 5 (inactive) | 276
OCc1nc2ccccc2n1CCCOc1ccccc1 | 178 (inactive) | 156
CCOC(=O)c1[nH]c(C)c(C(=O)NC2CCCCCC2)c1C | 63 (inactive) | 112
CCCc1ccc(Oc2cn[nH]c2-c2ccc(O)c(C)c2O)cc1 | 5 (inactive) | 106
Cc1ccc2[nH]c(=O)c3cc(C(=O)N(C)Cc4ccco4)sc3c2c1 | 72 (inactive) | 456
Cc1noc(/C=C/c2ccco2)c1S(=O)(=O)N1CCC(C(=O)N2CCc3ccccc3C2)CC1 | 174 (inactive) | 197
CCN(CCNC(=O)C1CCN(Cc2nc(-c3ccc(Cl)cc3)oc2C)CC1)c1ccccc1 | 24 (inactive) | 391
O=C1c2ccccc2C(Nc2ccc3c(c2)OCO3)N1Cc1ccc2c(c1)OCO2 (centres undefined) | 178 (inactive) | 189
COc1ccc(Nc2nc(N)nc(CN3CCC(Cc4ccccc4)CC3)n2)cc1 | 6 (active) | 7.5
C=CCn1c(=N)n(CC(O)COc2ccccc2OC)c2ccccc21 (centres undefined) | 29 (inactive) | 94
Cc1ccccc1-c1nc(CN2CCC(C(=O)O)CC2)c(C)o1 | 217 (inactive) | 207
COc1ccccc1N1CCN(c2nc3ccccc3nc2C(C#N)C(=O)OC(C)C)CC1 (centres undefined) | 110 (inactive) | 252
c1ccc(CSc2nnc(-c3cccs3)n2Cc2ccco2)cc1 | 55 (inactive) | 122
Cc1cc(=O)n2nc(N3CCCC(C(=O)NCc4ccco4)C3)sc2n1 (centres undefined) | 325 (inactive) | 102
O=C(NCCCN1CCN(c2ccccc2F)CC1)C1CCN(S(=O)(=O)c2cccs2)CC1 | 44 (inactive) | 95.5
COc1ccc(N2CCN(CCCNC(=O)CC3Oc4ccc(C)cc4NC3=O)CC2)cc1 (centres undefined) | 290 (inactive) | 140
COc1ccc(CCn2c(=N)c(C(=O)NCc3ccco3)cc3c(=O)n4ccccc4nc32)cc1 | 32 (inactive) | 225
CCN(CC)CCCNC(=O)c1cc(-c2cccc(Cl)c2)on1 | 170 (inactive) | 376
Cn1c(=O)n(C)c2cc(CN3C(=O)OC(C)(C)C3(C)O)ccc21 (centres undefined) | 211 (inactive) | 145
N#CC(C(=O)c1ccco1)c1ccccn1 (centres undefined) | 40 (active) | 40.5

Structure (SMILES) | cell event count (at 100 µM) | cell event count (event count, at 10 µM)
CCN1CCCC1CNC(=O)c1cc2c(-c3ccc(Cl)cc3)nn(C)c2s1 (centres undefined) | 14 (inactive) | 88.5
Cn1nc(-c2ccc(Cl)cc2)c2cc(C(=O)NCCCN3CCOCC3)sc21 | 33 (inactive) | 184
O=C(CCNC(=O)Cn1ccc2ccccc2c1=O)NCCCN1CCN(c2ccc(F)cc2)CC1 | 156 (inactive) | 91.5
COCCn1c(=O)[nH]c2cc(C(=O)NCCCN3CCN(c4ccc(F)cc4)CC3)ccc2c1=O | 140 (inactive) | 194
CCC(=O)N(Cc1ccco1)c1nc(-c2cc(OC)ccc2OC)cs1 | 227 (inactive) | 158
Cc1cc(N2CCN(C)CC2)nc2ccc(NC(=O)c3ccc(Br)o3)cc12 | 4 (inactive) | 96.5
CCC(CC)C(=O)Nc1cccc(C(=O)NCc2ccco2)c1 | 220 (inactive) | 155
CCN1CCN(CCNC(=O)C2CCCN(Cc3nc(-c4cccc(Cl)c4)oc3C)C2)CC1 (centres undefined) | 14 (inactive) | 141
O=C(c1ccc(COCC(F)(F)F)o1)N1CCCCCC1 | 118 (inactive) | 104
Cc1oc(-c2ccccc2F)nc1CN1CCC(C(=O)NCCC2=CCCCC2)CC1 | 17 (inactive) | 402
COc1ccc2cc3cc(C(=O)Nc4ccccc4N4CCN(C)CC4)oc3nc2c1 | 41 (inactive) | 334
CN(CCNC(=O)C1CC(=O)N(c2ccc(F)c(Cl)c2)C1)Cc1ccccc1 (centres undefined) | 79 (inactive) | 202
COc1ccc(-n2cc(-c3ccccc3)c3c(N4CCN(CCO)CC4)ncnc32)cc1 | 12 (inactive) | 174
COc1ccc(Cc2nc(-c3ccc(-n4cccc4)cc3)no2)cc1OC | 17 (active) | 28
COC(=O)C1=C(C)N=c2s/c(=C/c3cccs3)c(=O)n2C1c1cccs1 (centres undefined) | 125 (inactive) | 320
Cc1ccc2c(c1)NC(=O)C(CC(=O)NCCCN1CCN(c3cc(Cl)ccc3C)CC1)O2 (centres undefined) | 6 (active) | 66
O=C(NCCCN1CCN(c2ccccc2F)CC1)C1CCC(=O)N1C1CCCCC1 (centres undefined) | 388 (inactive) | 282
Cc1ccc(NC(=O)CCNS(=O)(=O)c2ccc3c(c2)oc(=O)n3C)c(C)c1 | 350 (inactive) | 129
Cc1ccc2c(c1)c1c(n2CC(O)CNC(CO)(CO)CO)CCCC1 (centres undefined) | 70 (inactive) | 392
CCn1c(=N)n(CC(O)COc2cccc(C)c2)c2ccccc21 (centres undefined) | 2 (active) | 50.5
Cc1oc(-c2cccc(Cl)c2)nc1CN1CCCC(C(=O)NC(C)c2ccc3c(c2)OCCO3)C1 (centres undefined) | 9 (inactive) | 136

Structure (SMILES) | cell event count (at 100 µM) | cell event count (event count, at 10 µM)
Cc1nc2ncnn2c(C)c1CCC(=O)NCCCN1CCN(c2cccc(Cl)c2)CC1 | 95 (inactive) | 148
Cc1cc2c(=O)n(CC(=O)N3CCN(c4ccccc4)CC3)cnc2s1 | 184 (inactive) | 170
O=C(NCC(c1cccnc1)N1CCOCC1)c1cccc(Cl)c1 (centres undefined) | 175 (inactive) | 94.5
CCC(C(=O)Nc1ccccc1OC)n1c(C(=O)OC)cc2ccsc21 (centres undefined) | 41 (inactive) | 270
Cc1ccccc1CS(=O)(=O)CCC(=O)NCCCN1CCN(c2ccccc2F)CC1 | 108 (inactive) | 71
Cc1oc(-c2ccccc2F)nc1CN1CCC(C(=O)NCc2ccco2)CC1 | 330 (inactive) | 278
Cc1oc(-c2ccc(Cl)cc2)nc1CN1CCC(C(=O)NCc2ccco2)CC1 | 178 (inactive) | 174
CCOC(=O)N1CCN(CC(=O)Nc2cc(C)nn2-c2nc3ccccc3s2)CC1 | 259 (inactive) | 245
O=C(Cn1cnc2ccccc2c1=O)NCCC(=O)N1CCN(c2ccccc2)CC1 | 158 (inactive) | 190
CC1CCCCN1CCNC(=O)c1cc2c(-c3ccccc3F)nn(C)c2s1 (centres undefined) | 255 (inactive) | 384
Cc1cc(C)n2nc(SCC(=O)Nc3ccc(F)cc3)nc2n1 | 226 (inactive) | 343
Cc1oc(-c2ccc(Cl)cc2)nc1CN1CCCC(C(=O)NCCCN2CCOCC2)C1 (centres undefined) | 42 (inactive) | 182
Cc1ccc(C)c2[nH]c(=O)c(CN(CCN3CCCC3)C(=O)Nc3cccc(Cl)c3)cc12 | 5 (inactive) | 97
Cn1c(=O)cc(SCC(=O)NCCCN2CCN(c3ccc(F)cc3)CC2)c2ccccc21 | 30 (inactive) | 211
O=C(O)C1CCCCC1C(=O)Nc1cnn(Cc2ccccc2)c1 (centres undefined) | 42 (inactive) | 66.5
Cc1ccc(NC(=O)N2CCCN(Cc3ccc(F)cc3)C2)cc1C | 13 (inactive) | 142
CCCCn1c2c(c3ccccc31)CCc1nonc1-2 | 134 (inactive) | 128
CS(=O)(=O)c1nc(-c2cccs2)cc(C(F)(F)F)n1 | 53 (inactive) | 61
O=C1CCCc2c1cc(C(=O)NC1CCSC1=O)c(=O)n2-c1ccccc1 (centres undefined) | 253 (inactive) | 155
Cc1ccc(Oc2ccc(S(=O)(=O)N3CCOCC3)cc2C(N)=O)c(-n2nc3ccccc3n2)c1 | 5 (inactive) | 126
CCOc1ccc(-n2cc(C(=O)N3CCC(C)CC3)c3cc(OC)c(OC)cc3c2=O)cc1 | 202 (inactive) | 251

Structure (SMILES) | cell event count (at 100 µM) | cell event count (event count, at 10 µM)
Cc1cc(C)c2c(=O)n(CC(=O)NCCCN3CCN(c4ccccc4F)CC3)sc2n1 | 15 (inactive) | 216
COCCCN(C(=O)Nc1ccccc1)C(C)c1ccncc1 (centres undefined) | 238 (inactive) | 387
Cc1ccccc1-c1nc(CN2CCC(C(=O)N3CCN(c4ccccn4)CC3)CC2)c(C)o1 | 73 (inactive) | 190
O=C(Cn1cc2c(n1)CCCC2)NCCCN1CCN(c2ccccc2F)CC1 | 94 (inactive) | 102
COC(=O)Nc1sccc1C(=O)Nc1sccc1C(=O)OC | 144 (inactive) | 182
COc1ccc2cc3c(N)nn(C(=O)Cc4ccccc4OC)c3nc2c1 | 20 (inactive) | 287
COc1ccc(-c2noc(CCC(=O)NCCCN3CCC(Cc4ccccc4)CC3)n2)cc1 | 23 (active) | 51
COc1ccc(S(=O)(=O)Nc2ccc(F)c(Cl)c2)cc1OC | 18 (inactive) | 144
Cc1nc2nc(C)c(CCC(=O)NCCCN3CCN(c4cccc(Cl)c4)CC3)c(C)n2n1 | 43 (inactive) | 61
COc1ccc(CCNC(=O)C2CCCN(Cc3nc(-c4cccc(Cl)c4)oc3C)C2)cc1OC (centres undefined) | 21 (inactive) | 247
Cc1oc(-c2ccc(Cl)cc2)nc1CN1CCC(C(=O)NCCCN2CCOCC2)CC1 | 12 (inactive) | 119
CC(C)(C)c1ccc(C(O)CCCN2CCC(C(O)(c3ccccc3)c3ccccc3)CC2)cc1 (centres undefined) | 12 (inactive) | 90
COc1cc2c(C(=O)NCCCN3CCN(c4cccc(Cl)c4)CC3)cn(C)c(=O)c2cc1OC | 15 (inactive) | 230
O=C(NCCCN1CCN(c2cccc(Cl)c2)CC1)c1ccc(N2CCCC2=O)cc1 | 52 (inactive) | 171
CCOC(=O)c1c(-c2ccc(C)o2)csc1NC(=O)CN1CCN(CC)CC1 | 27 (inactive) | 170
CCn1c(=O)cc(SCC(=O)NCCN2CCN(Cc3ccccc3)CC2)c2ccccc21 | 228 (inactive) | 356
Cc1oc(-c2cccc(Cl)c2)nc1CN1CCCC(C(=O)NCc2ccco2)C1 (centres undefined) | 10 (inactive) | 146
N=c1c(C(=O)NC2CCCC2)cc2c(=O)n3ccccc3nc2n1C1CCCC1 | 12 (active) | 55
CCCNC(=O)C1CN(S(=O)(=O)c2ccccc2)CCN1S(=O)(=O)c1ccccc1 (centres undefined) | 120 (inactive) | 67
